# Measured values from PubChem BioAssay (NCATS).
# Where “and” joins values, the source holds several entries; their conditions need not be identical. Equal entries are not always repeated. Unmarked numbers belong to inactive results. Inconclusive results are not listed. Where a call stands in place of a potency, no number is given. Calls of active or inactive are those of the source. Unless noted, the call rests on the fitted dose curve; in most records, active means well fitted curve in the direction sought with a large enough effect; inconclusive means small, poorly fitted or top-dose-only effect, or another doubt; inactive means no such curve, though single readings can be large; an effect the other way counts as inactive or inconclusive.
# Key:
# [1] = biological target: Cytochrome P450 3A4 (Homo sapiens) (UniProt P08684); assay: qHTS Assay for Inhibitors and Substrates of Cytochrome P450 3A4 (AID 884); further: nearly all actives have a fitted effect of over 50% in size; further: potency means the concentration at half of the fitted maximal effect
# In short: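 Luminescent readout of luciferin produced by CYP3A4 (20 nM) dealkylation of Luciferin-PPXE, 25 uM (its KM). NADPH-driven reaction ran 60 min at RT after 10 min compound preincubation; data scaled to 57 uM ketoconazole as 100% inhibition.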
# [2] = biological target: Cytochrome P450 2C9 (Homo sapiens) (UniProt P11712); assay: qHTS Assay for Inhibitors and Substrates of Cytochrome P450 2C9 (AID 883); further: nearly all actives have a fitted effect of over 60% in size
# In short: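 Luminescent read-out of deoxyluciferin hydroxylation, normalized to 57uM sulphaphenazole (AC100). Reaction: 10nM enzyme, 100uM Luciferin-H (equal to KM), 25mM KPO4, 10 min compound preincubation, then 60 min with NADPH regeneration, both at 37C.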
# [3] = qHTS Assay for Identification of Small Molecule Agonists for Hypoxia Response Element Signaling Pathway (AID 914; active means well fitted activation curve with a large enough effect in the signal ratio, with a control signal flat, not every such curve was filed as active; the % refers to the signal ratio); details: ME-180 (cervical carcinoma) HRE-bla reporter, beta-lactamase ratio, CoCl2, 17 h; hits give high values
# In short: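 HRE-bla ME-180 cells, overnight plating in Opti-MEM with 0.5% dialyzed FBS; cpd titration + EC50 CoCl2, 17 h, 37 degrees Celsius; CCF4 2.5 h RT; 460/530 nm ratio; AC50.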
# [4] = biological target: Cytochrome P450 2D6 (Homo sapiens) (UniProt P10635); assay: qHTS Assay for Inhibitors and Substrates of Cytochrome P450 2D6 (AID 891);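 further: luciferin methyl ether substrate demethylated by CYP2D6 with NADPH regeneration; nearly all actives have a fitted effect of over 60% in size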
# In short: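 Luminescent read-out of luciferin formed by 5 nM human CYP2D6 demethylating 30 uM Luciferin-ME EGE (Km level) over 60 min at room temperature after NADPH regeneration addition. Data normalized to full inhibition by 1.43 uM quinidine.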
# [5] = biological target: Cytochrome P450 3A4 (Homo sapiens) (UniProt P08684); assay: qHTS Assay for Activators of Cytochrome P450 3A4 (AID 885); further: nearly all actives have a fitted effect of over 65% in size
# In short: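 CYP3A4 activity: Luciferin-PPXE O-dealkylation, 25uM substrate, 200mM KPO4, RT throughout. Read-out is luciferase luminescence; higher values reflect activation.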
# Chain of Cytochrome P450 3A4 (Homo sapiens) (P08684 whole entry, looked up): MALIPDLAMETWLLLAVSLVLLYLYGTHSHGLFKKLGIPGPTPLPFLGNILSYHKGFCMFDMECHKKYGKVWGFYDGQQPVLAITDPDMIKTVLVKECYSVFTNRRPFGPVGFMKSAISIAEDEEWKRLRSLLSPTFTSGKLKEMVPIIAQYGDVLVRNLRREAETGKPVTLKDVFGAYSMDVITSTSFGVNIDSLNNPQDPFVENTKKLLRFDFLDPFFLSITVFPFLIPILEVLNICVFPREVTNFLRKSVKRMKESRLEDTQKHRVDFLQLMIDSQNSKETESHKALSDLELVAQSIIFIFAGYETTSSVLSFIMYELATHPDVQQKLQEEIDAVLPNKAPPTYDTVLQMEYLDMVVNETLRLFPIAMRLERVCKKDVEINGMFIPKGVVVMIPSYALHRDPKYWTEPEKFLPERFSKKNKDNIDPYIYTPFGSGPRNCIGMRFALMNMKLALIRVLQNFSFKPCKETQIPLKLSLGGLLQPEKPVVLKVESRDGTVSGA
# Chain of Cytochrome P450 2C9 (Homo sapiens) (P11712 whole entry, looked up): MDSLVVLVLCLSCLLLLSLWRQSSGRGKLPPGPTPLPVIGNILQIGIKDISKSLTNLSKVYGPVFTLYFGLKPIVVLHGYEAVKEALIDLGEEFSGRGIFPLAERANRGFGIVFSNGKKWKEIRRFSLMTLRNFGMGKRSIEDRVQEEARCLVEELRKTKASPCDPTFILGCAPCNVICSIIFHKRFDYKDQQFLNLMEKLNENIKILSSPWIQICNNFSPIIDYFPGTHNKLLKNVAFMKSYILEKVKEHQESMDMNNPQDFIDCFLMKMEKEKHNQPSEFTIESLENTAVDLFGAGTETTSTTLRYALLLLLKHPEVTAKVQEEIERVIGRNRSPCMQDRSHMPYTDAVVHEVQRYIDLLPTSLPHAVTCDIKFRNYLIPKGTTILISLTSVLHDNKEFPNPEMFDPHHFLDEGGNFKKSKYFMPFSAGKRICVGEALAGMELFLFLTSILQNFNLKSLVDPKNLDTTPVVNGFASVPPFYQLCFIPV
# Chain of Cytochrome P450 2D6 (Homo sapiens) (P10635 whole entry, looked up): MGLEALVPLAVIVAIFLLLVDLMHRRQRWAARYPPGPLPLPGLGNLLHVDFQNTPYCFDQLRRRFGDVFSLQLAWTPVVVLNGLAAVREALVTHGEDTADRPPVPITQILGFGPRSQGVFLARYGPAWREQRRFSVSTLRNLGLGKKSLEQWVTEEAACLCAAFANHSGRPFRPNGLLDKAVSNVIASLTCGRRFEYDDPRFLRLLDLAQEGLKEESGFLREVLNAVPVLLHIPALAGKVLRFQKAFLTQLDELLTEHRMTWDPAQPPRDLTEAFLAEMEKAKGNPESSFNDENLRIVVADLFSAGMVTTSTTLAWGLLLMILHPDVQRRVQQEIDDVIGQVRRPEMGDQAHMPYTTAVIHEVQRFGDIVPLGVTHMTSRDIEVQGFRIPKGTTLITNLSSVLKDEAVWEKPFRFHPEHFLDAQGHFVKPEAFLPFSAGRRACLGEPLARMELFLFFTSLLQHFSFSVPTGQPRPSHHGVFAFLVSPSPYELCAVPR
structure (smiles),measurement,setting,value
Cn1c(N)c(C(=O)COC(=O)c2cc(C(F)(F)F)nc3ccccc23)c(=O)n(C)c1=O,Potency,[1],inactive
FC(F)(F)c1cccc(-c2noc(-c3cc(-c4ccccc4)c(C(F)(F)F)s3)n2)c1,Potency,[1],inactive
C[C@@H](c1ccccc1)N1C(=O)[C@H]2[C@@H]3[C@H](O)[C@H](O)CC(=O)[C@H]3CC[C@H]2C1=O,Potency,[2],inactive
same,activation,[3],-2.53% and -2.06%
CCC1=C(OC(=O)N(CC)CC)N2C(=O)OC(=NCCc3c[nH]c4ccccc34)[C@]2(C)[C@H]2C1=CC[C@H]1C(=O)N(CC(=O)OC)C(=O)[C@H]12,Potency,[1],2 µM (active)
O=C(O)c1cc(-c2ccco2)nc2ccccc12,Potency,[1],inactive
C=CCOC(=O)C(C(C)=O)C(NC(=O)OC)c1ccc2ccccc2c1 (centres undefined),Potency,[2],inactive
same,Potency,[4],inactive
COC(=O)c1ccc(C23CC4(C2)[C@H](CN(CC2CCCCC2)[C@@H]4c2ccccc2)C3c2ccccc2)cc1 (some centres undefined),Potency,[5],inactive
COC(=O)NC(c1ccco1)C(C(C)=O)C(=O)OC (centres undefined),"activity change, positive = activation",[5],-66.9% [at 11.4 µM]
COCCN=C1OC(=O)N2C(=O)C3=C4C(C[C@H]5C(=O)N(c6ccccc6)C(=O)[C@H]5[C@H]4[C@@]12Cc1ccccc1)[C@H]1C(=O)N(c2ccccc2)C(=O)[C@H]1[C@H]3C (some centres undefined),Potency,[1],5.01 µM (active)
same,Potency,[5],inactive
CCCNC(=O)OC[C@@H]1O[C@H](CCO/N=C2\c3cc(OC)ccc3O[C@H](c3cccc(OC)c3)[C@H]2O)C=C[C@@H]1Oc1ccc(OC)cc1,Potency,[1],5.01 µM (active)
same,"activity change, positive = activation",[5],-120% [at 11.4 µM]
